Molecules are shown by their SMILES. Compounds without any hit were thinned out: in the full panel of roughly 83,000, 20% have a hit.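 For each line, cells grew in 96-well plates with the test compound present at a single concentration for 48 hours.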 Activity calls are given as the source filed them. Rule for the calls: active = growth percent below 10; inactive = the rest.

The first test concerns U251 CNS. Put plainly: NCI-60 one-dose screen, 48 h (100 = growth as untreated, 0 = no growth, -100 = all killed). As to conditions: 10 µM unless noted.
As to `CC/C(=C(/c1ccc(Cl)cc1)c1ccc(OCCN2CCCC2)cc1)c1ccc(OC)cc1`, the growth was 45.3% (inactive).
In the case of `c1cc2[nH]ncc2cc1-c1nc2ccc3[nH]ncc3c2c2c1CCCC2`, the growth is 15.7% (inactive).
With `O=C(/C=C/c1ccc(Cl)cc1)c1cccc(Nc2nc(Nc3ccccc3)nc(Nc3ccccc3)n2)c1`, the growth is 82.7% (inactive).
With `N#Cc1nc(-c2ccccc2)oc1S(=O)(=O)N1CCOCC1`, the growth was 93.7% (inactive).
On to `O=C1Nc2ccccc2/C1=C\c1nc(-c2ccccc2)n2ccccc12`, for which the growth was 89.6% (inactive).
On the same count and under the same terms, then `O=C(COc1ccc(-c2nc3ccccc3[nH]2)cc1)N=Nc1c(O)[nH]c2ccc(Cl)cc12`, with -45.1% (active); and `COc1ccc(NC(=O)c2sc3nc(C)c(C(=O)/C=C/c4cccc(OC)c4)cc3c2N)cc1`, with 1.61% (active); and `COc1cnc2c(c1)C(=O)c1c-2n(CCCNCCO)c(=O)c2ccncc12`, with 0.604% (active).
`O=C(Nc1nc2ccc(F)cc2s1)c1cccnc1Nc1ccc(Cl)cc1`: the growth was 21.6% (inactive).
For `N#CC1C=CN(CC(N)=O)c2ccc3cccnc3c21` (stereo not given), the growth is 91.7% (inactive).
As to `COc1ccc(-c2nc3c(c(-c4ccccc4)nn3-c3ccccc3)c(-c3ccc(N4CCN(C)CC4)cc3)c2C#N)cc1`, the growth was 77.4% (inactive).
As to `Cn1c(=O)c2[nH]c(N/N=C/c3ccccc3Br)nc2n(C)c1=O`, the growth was 111% (inactive).
In the case of `O=C(Nc1ccc(NC(=O)c2cc(=O)[nH]c3ccccc23)cc1)Nc1cccc(C(F)(F)F)c1`, the growth is 19.5% (inactive).
`O=C1C(Cl)=C(Oc2ccccc2)C(=O)c2ccccc21`: the growth is 42.1% (inactive).
For `CC(C)OC(=O)c1ccc2[nH]c(O)c(C(=Nc3ccc(N(C)C(=O)CN4CCN(C)CC4)cc3)c3ccccc3)c2c1`, the growth was -90.5% (active).
With `O=C1C(Cl)=C(Nc2ccc(O)cc2)C(=O)N1Cc1ccc(Cl)cc1`, the growth is 47.1% (inactive).
The same measure, in the same setting: the value for `COc1cc(OC)c2sc(-c3ccc(-n4cncc4-c4ccc(OC)c(OC)c4)cc3)nc2c1` was 46% (inactive); that for `CCN(CC)C(=S)SC(SC(=S)N(CC)CC)C(=O)c1nnn(-c2ccc([N+](=O)[O-])cc2)c1C` was 81.5% (inactive).
`COc1cccc(CNc2ncnc3c2ncn3C2OC(CO)C(O)C2O)c1O` (stereo not given): the growth was 12.6% (inactive).
`CC(C)c1ccc(COCc2cc(CN3CCCC3)c(O)c3ncccc23)cc1`: the growth was -13.2% (active).
The same measure, in the same setting: the value for `O=C(NCc1ccccc1)Nc1ccccc1CNc1nc(Nc2ccc(OCCN3CCCC3)cc2)ncc1Cl` was 45.5% (inactive); that for `Cc1ccc(-n2c(=S)[nH]c3sc4c(c3c2=O)CCC(=O)C4)cc1` was 36.7% (inactive).
As for `Oc1c(Cl)cc(Cl)cc1/C=N/Nc1nnc(N/N=C/c2cc(Cl)cc(Cl)c2O)c2ccccc12`, the growth was 21% (inactive).
With `CCCCCCC1(C)NCCO1` (stereo not given), the growth is 92.4% (inactive).
In the case of `Clc1ccc2c(c1)N(c1ncnc3ccc(-c4cnc5[nH]ncc5c4)cc13)CC2`, the growth was 39.8% (inactive).
The same measure, in the same setting: the value for `COC(=O)c1cc(-c2ccc(S(C)(=O)=O)cc2)[nH]c1N/N=C/c1c(Cl)cccc1Cl` was 26.8% (inactive); that for `C=CCn1c(SCC(=O)Nc2ccc(C(=O)/C=C/c3ccc(Cl)cc3)cc2)nnc1-c1cc(-c2ccc(S(N)(=O)=O)cc2)nc2ccccc12` was 71.2% (inactive); that for `Cc1cc2c(O)c(-c3cc(Cl)ccc3Cl)c3sc(=O)oc3c2cc1C` was 45.4% (inactive).
`CC(=O)N(N=Nc1ccccc1)c1cccc2ccccc12`: the growth was 81.7% (inactive).
As for `Cc1ccc(-c2nc3nc(-c4ccc(F)cc4)nc(N4CCNCC4)c3o2)cc1`, the growth is -30.9% (active).
In the case of `O=c1oc2ccc([N+](=O)[O-])cc2cc1Br`, the growth was 101% (inactive).
For the compound `COc1ccc2nc(NC(=O)CSc3nnc4n3S(=O)(=O)c3ccccc3N4C)sc2c1`, the growth was 102% (inactive).
`Cc1ccc(-c2nn(-c3ccccc3)cc2C=C2C(=O)ON=C2C(C)C)cc1`: the growth is 52.4% (inactive).
With `Cc1cccc(N2CCN(CC(O)COc3ccc(Cl)cc3)CC2)c1` (stereo not given), the growth is 95.7% (inactive).
As to `Cc1nc2c(=O)[nH]c(SCC(=O)Nc3cccc(F)c3)nc2[nH]c1=O`, the growth was 106% (inactive).
For the compound `CN(C)c1ccc(/C=C/C(=O)c2ccc(-n3cc(CN4CCN(c5cc6c(cc5F)c(=O)c(C(=O)O)cn6C5CC5)CC4)nn3)cc2)cc1`, the growth is 16.5% (inactive).
Take `COc1cc2c(c(OC)c1OC)-c1ccc(OC)c(=O)cc1[C@@H](NC(=O)CCl)CC2`: the growth was 4.55% (active).
For the compound `O=C(Nc1cccnc1Nc1ccc(F)cc1)c1cn(Cc2cccc(Oc3ccccc3)c2)nn1`, the growth was 51.4% (inactive).
For the compound `COc1ccc(-c2ccc3cnc4sc(-c5ccc(OC)cc5)nc4c3n2)cc1`, the growth was 94.4% (inactive).
Same read-out and setting: then `CN1CCN(c2ccc(NC(=O)c3cncnc3Nc3ccc(OCc4ccccn4)c(Cl)c3)cc2)CC1`, with 2.96% (active).

The test system of the next test is PC-3 prostate. The description is as above. As to conditions: 10 µM unless noted.
As for `CC/C(=C(/c1ccc(Cl)cc1)c1ccc(OCCN2CCCC2)cc1)c1ccc(OC)cc1`, the growth is 47.5% (inactive).
The same measure, in the same setting: the value for `c1cc2[nH]ncc2cc1-c1nc2ccc3[nH]ncc3c2c2c1CCCC2` was 23.1% (inactive); that for `O=C(/C=C/c1ccc(Cl)cc1)c1cccc(Nc2nc(Nc3ccccc3)nc(Nc3ccccc3)n2)c1` was 87.9% (inactive).
The same measure, in the same setting: the value for `N#Cc1nc(-c2ccccc2)oc1S(=O)(=O)N1CCOCC1` was 100% (inactive); that for `O=C1Nc2ccccc2/C1=C\c1nc(-c2ccccc2)n2ccccc12` was 87.4% (inactive).
Regarding `O=C(COc1ccc(-c2nc3ccccc3[nH]2)cc1)N=Nc1c(O)[nH]c2ccc(Cl)cc12`, the growth was 25.9% (inactive).
As to `COc1ccc(NC(=O)c2sc3nc(C)c(C(=O)/C=C/c4cccc(OC)c4)cc3c2N)cc1`, the growth is 55.2% (inactive).
On the same count and under the same terms, then `COc1cnc2c(c1)C(=O)c1c-2n(CCCNCCO)c(=O)c2ccncc12`, with 6.97% (active); and `O=C(Nc1nc2ccc(F)cc2s1)c1cccnc1Nc1ccc(Cl)cc1`, with 14% (inactive); and `N#CC1C=CN(CC(N)=O)c2ccc3cccnc3c21` (stereo not given), with 84.2% (inactive).
As for `COc1ccc(-c2nc3c(c(-c4ccccc4)nn3-c3ccccc3)c(-c3ccc(N4CCN(C)CC4)cc3)c2C#N)cc1`, the growth was 94.3% (inactive).
As to `Cn1c(=O)c2[nH]c(N/N=C/c3ccccc3Br)nc2n(C)c1=O`, the growth is 98.4% (inactive).
Regarding `O=C(Nc1ccc(NC(=O)c2cc(=O)[nH]c3ccccc23)cc1)Nc1cccc(C(F)(F)F)c1`, the growth is 69.8% (inactive).
`O=C1C(Cl)=C(Oc2ccccc2)C(=O)c2ccccc21`: the growth is 47.8% (inactive).
As for `CC(C)OC(=O)c1ccc2[nH]c(O)c(C(=Nc3ccc(N(C)C(=O)CN4CCN(C)CC4)cc3)c3ccccc3)c2c1`, the growth is 9.18% (active).
In the case of `O=C1C(Cl)=C(Nc2ccc(O)cc2)C(=O)N1Cc1ccc(Cl)cc1`, the growth was 45.9% (inactive).
Consider `COc1cc(OC)c2sc(-c3ccc(-n4cncc4-c4ccc(OC)c(OC)c4)cc3)nc2c1`, for which the growth is 27.6% (inactive).
As for `CCN(CC)C(=S)SC(SC(=S)N(CC)CC)C(=O)c1nnn(-c2ccc([N+](=O)[O-])cc2)c1C`, the growth was 78.1% (inactive).
Same read-out and setting: then `COc1cccc(CNc2ncnc3c2ncn3C2OC(CO)C(O)C2O)c1O` (stereo not given), with 15.7% (inactive).
As for `CC(C)c1ccc(COCc2cc(CN3CCCC3)c(O)c3ncccc23)cc1`, the growth was 11.6% (inactive).
On the same count and under the same terms, then `O=C(NCc1ccccc1)Nc1ccccc1CNc1nc(Nc2ccc(OCCN3CCCC3)cc2)ncc1Cl`, with 94.5% (inactive); and `Cc1ccc(-n2c(=S)[nH]c3sc4c(c3c2=O)CCC(=O)C4)cc1`, with 41% (inactive); and `Oc1c(Cl)cc(Cl)cc1/C=N/Nc1nnc(N/N=C/c2cc(Cl)cc(Cl)c2O)c2ccccc12`, with 16.3% (inactive).
On to `CCCCCCC1(C)NCCO1` (stereo not given), for which the growth is 94% (inactive).
With `Clc1ccc2c(c1)N(c1ncnc3ccc(-c4cnc5[nH]ncc5c4)cc13)CC2`, the growth was 23.8% (inactive).
Consider `COC(=O)c1cc(-c2ccc(S(C)(=O)=O)cc2)[nH]c1N/N=C/c1c(Cl)cccc1Cl`, for which the growth was 15.6% (inactive).
Take `C=CCn1c(SCC(=O)Nc2ccc(C(=O)/C=C/c3ccc(Cl)cc3)cc2)nnc1-c1cc(-c2ccc(S(N)(=O)=O)cc2)nc2ccccc12`: the growth was 71.8% (inactive).
`Cc1cc2c(O)c(-c3cc(Cl)ccc3Cl)c3sc(=O)oc3c2cc1C`: the growth was 29.2% (inactive).
`CC(=O)N(N=Nc1ccccc1)c1cccc2ccccc12`: the growth is 68.1% (inactive).
As to `Cc1ccc(-c2nc3nc(-c4ccc(F)cc4)nc(N4CCNCC4)c3o2)cc1`, the growth was 14.8% (inactive).
For `O=c1oc2ccc([N+](=O)[O-])cc2cc1Br`, the growth is 96.8% (inactive).
`COc1ccc2nc(NC(=O)CSc3nnc4n3S(=O)(=O)c3ccccc3N4C)sc2c1`: the growth was 94.7% (inactive).
Take `Cc1ccc(-c2nn(-c3ccccc3)cc2C=C2C(=O)ON=C2C(C)C)cc1`: the growth was 63.5% (inactive).
In the case of `Cc1cccc(N2CCN(CC(O)COc3ccc(Cl)cc3)CC2)c1` (stereo not given), the growth is 91.9% (inactive).
With `Cc1nc2c(=O)[nH]c(SCC(=O)Nc3cccc(F)c3)nc2[nH]c1=O`, the growth was 102% (inactive).
In the case of `CN(C)c1ccc(/C=C/C(=O)c2ccc(-n3cc(CN4CCN(c5cc6c(cc5F)c(=O)c(C(=O)O)cn6C5CC5)CC4)nn3)cc2)cc1`, the growth was 57.4% (inactive).
On the same count and under the same terms, then `COc1cc2c(c(OC)c1OC)-c1ccc(OC)c(=O)cc1[C@@H](NC(=O)CCl)CC2`, with 22.8% (inactive); and `O=C(Nc1cccnc1Nc1ccc(F)cc1)c1cn(Cc2cccc(Oc3ccccc3)c2)nn1`, with 61.6% (inactive).
Take `COc1ccc(-c2ccc3cnc4sc(-c5ccc(OC)cc5)nc4c3n2)cc1`: the growth was 70.3% (inactive).
For the compound `CN1CCN(c2ccc(NC(=O)c3cncnc3Nc3ccc(OCc4ccccn4)c(Cl)c3)cc2)CC1`, the growth is 61% (inactive).

The record behind these values is PubChem BioAssay (NCI).
